{"source": "paper PMC11006913", "data": [{"target": "T1, NKX2-6 (Homo sapiens, UniProt A6NCS4 118-204, R150C)", "T1 sequence": "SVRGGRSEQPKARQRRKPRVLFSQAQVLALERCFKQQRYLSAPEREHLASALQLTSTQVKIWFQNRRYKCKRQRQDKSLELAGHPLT", "assay": "PBM; 200 nM protein, PBS", "settings": "dsDNA, one strand shown", "values": [{"sequence": "ACCGTGGA", "binding signal": "9.56 upbm affinity estimate (log intensity, higher = more binding, comparable within an allelic series)"}, {"sequence": "GCCGTGAA", "binding signal": "9.62 upbm affinity estimate (log intensity, higher = more binding, comparable within an allelic series)"}, {"sequence": "TCACTCAA", "binding signal": "10.9 upbm affinity estimate (log intensity, higher = more binding, comparable within an allelic series)"}, {"sequence": "AGCCCCTG", "binding signal": "9.59 upbm affinity estimate (log intensity, higher = more binding, comparable within an allelic series)"}, {"sequence": "CGCCCGTC", "binding signal": "9.36 upbm affinity estimate (log intensity, higher = more binding, comparable within an allelic series)"}, {"sequence": "CCCGGGGA", "binding signal": "9.42 upbm affinity estimate (log intensity, higher = more binding, comparable within an allelic series)"}, {"sequence": "GAGGCGGA", "binding signal": "9.49 upbm affinity estimate (log intensity, higher = more binding, comparable within an allelic series)"}, {"sequence": "CGCCCCGC", "binding signal": "9.59 upbm affinity estimate (log intensity, higher = more binding, comparable within an allelic series)"}, {"sequence": "CTACTTTA", "binding signal": "11 upbm affinity estimate (log intensity, higher = more binding, comparable within an allelic series)"}, {"sequence": "CGCCTACA", "binding signal": "9.72 upbm affinity estimate (log intensity, higher = more binding, comparable within an allelic series)"}, {"sequence": "CACTTCCA", "binding signal": "11 upbm affinity estimate (log intensity, higher = more binding, comparable within an allelic series)"}, {"sequence": "AAAGTGAG", "binding signal": "10.8 upbm affinity estimate (log intensity, higher = more binding, comparable within an allelic series)"}, {"sequence": "CCCCGTTC", "binding signal": "9.42 upbm affinity estimate (log intensity, higher = more binding, comparable within an allelic series)"}, {"sequence": "ACCGACGC", "binding signal": "9.5 upbm affinity estimate (log intensity, higher = more binding, comparable within an allelic series)"}, {"sequence": "AACCGCCC", "binding signal": "9.72 upbm affinity estimate (log intensity, higher = more binding, comparable within an allelic series)"}, {"sequence": "CTCTTGAC", "binding signal": "11.2 upbm affinity estimate (log intensity, higher = more binding, comparable within an allelic series)"}, {"sequence": "GGGGAACC", "binding signal": "9.63 upbm affinity estimate (log intensity, higher = more binding, comparable within an allelic series)"}, {"sequence": "GCAGCACC", "binding signal": "9.59 upbm affinity estimate (log intensity, higher = more binding, comparable within an allelic series)"}, {"sequence": "CGCTCACC", "binding signal": "9.46 upbm affinity estimate (log intensity, higher = more binding, comparable within an allelic series)"}, {"sequence": "GGTCAGAC", "binding signal": "9.52 upbm affinity estimate (log intensity, higher = more binding, comparable within an allelic series)"}, {"sequence": "CCGTAGCG", "binding signal": "9.34 upbm affinity estimate (log intensity, higher = more binding, comparable within an allelic series)"}, {"sequence": "CACGCCAG", "binding signal": "9.43 upbm affinity estimate (log intensity, higher = more binding, comparable within an allelic series)"}, {"sequence": "CAGCCCTG", "binding signal": "9.44 upbm affinity estimate (log intensity, higher = more binding, comparable within an allelic series)"}, {"sequence": "AGGCACCC", "binding signal": "9.55 upbm affinity estimate (log intensity, higher = more binding, comparable within an allelic series)"}, {"sequence": "GGTCAACC", "binding signal": "9.62 upbm affinity estimate (log intensity, higher = more binding, comparable within an allelic series)"}, {"sequence": "CACTCGTC", "binding signal": "10.8 upbm affinity estimate (log intensity, higher = more binding, comparable within an allelic series)"}, {"sequence": "CGCCAACC", "binding signal": "9.44 upbm affinity estimate (log intensity, higher = more binding, comparable within an allelic series)"}, {"sequence": "ACGGGGTC", "binding signal": "9.58 upbm affinity estimate (log intensity, higher = more binding, comparable within an allelic series)"}, {"sequence": "CCCGCACA", "binding signal": "9.66 upbm affinity estimate (log intensity, higher = more binding, comparable within an allelic series)"}, {"sequence": "AGTAAGTA", "binding signal": "11.1 upbm affinity estimate (log intensity, higher = more binding, comparable within an allelic series)"}, {"sequence": "GATCCGAC", "binding signal": "9.56 upbm affinity estimate (log intensity, higher = more binding, comparable within an allelic series)"}, {"sequence": "GAGTCTGC", "binding signal": "9.64 upbm affinity estimate (log intensity, higher = more binding, comparable within an allelic series)"}, {"sequence": "AAGAAGTG", "binding signal": "11.2 upbm affinity estimate (log intensity, higher = more binding, comparable within an allelic series)"}, {"sequence": "CCGGTAGG", "binding signal": "9.6 upbm affinity estimate (log intensity, higher = more binding, comparable within an allelic series)"}, {"sequence": "GGTCTGCA", "binding signal": "9.86 upbm affinity estimate (log intensity, higher = more binding, comparable within an allelic series)"}, {"sequence": "CATGCCGG", "binding signal": "9.42 upbm affinity estimate (log intensity, higher = more binding, comparable within an allelic series)"}, {"sequence": "GCATGCGC", "binding signal": "9.48 upbm affinity estimate (log intensity, higher = more binding, comparable within an allelic series)"}, {"sequence": "GGCATCCC", "binding signal": "9.47 upbm affinity estimate (log intensity, higher = more binding, comparable within an allelic series)"}, {"sequence": "CCCGCCGA", "binding signal": "9.28 upbm affinity estimate (log intensity, higher = more binding, comparable within an allelic series)"}]}]}
